Reference: PubChem BioAssay AID1259240 (Keith Lab, Institute of Cancer Science, University of …, 2017)
Active and inactive are the calls of the source. Rule as the data show it: active = fold change mostly below about -2 (no sharp cut-off); inactive = mostly above about -1.8.

Assay: TERT promoter activity modulators, primary screen, cell-based, luciferase reporter, human (AID 1259240)
Conditions: A2780 TERT promoter luciferase reporter, 16 h; at 20 µM, fold versus average of vehicle-only wells

SMILES | fold change | outcome
CCOC(=O)Cn1c(=O)oc2cc(S(=O)(=O)NC3CCN(C(=O)OCC)CC3)ccc21 | 1.58 (inactive) | –
Cc1cc(NC(=O)c2cc3c(s2)-c2ccccc2S(=O)(=O)C3)no1 | 1.14 (inactive) | –
CCOc1ccc(-n2c(O)cnc2Nc2nc(C)cc(C)n2)cc1 | -1.65 (inactive) | –
CCNc1nc(NCC)nc(OCCNS(=O)(=O)c2ccccc2)n1 | -1.79 (inactive) | –
COc1cc(C(=O)Nc2ccc3oc(-c4ccncc4)nc3c2)cc(OC)c1OC | -1.49 (inactive) | –
COc1ccccc1-c1cc(N)n(S(=O)(=O)c2ccc([N+](=O)[O-])cc2)n1 | -1.09 (inactive) | –
CCc1cc(C)cc(OCC(O)Cn2cnc3ccccc32)c1 (stereo unspecified) | -1.77 (inactive) | –
CCOC(=O)c1c(C)n(C)c2ccc(OCC(O)Cn3nc(C)cc3C)cc12 (stereo unspecified) | -2.1 (active) | –
Cc1ccn(CN2CCN(Cn3ccc(C)n3)C2=S)n1 | 1.29 (inactive) | –
CCOC(=O)CSc1nnc(-c2c[nH]c3ccccc23)n1CCOC | – | inactive
CCc1ccc2[nH]cc(S(=O)(=O)c3ccc(F)cc3)c(=O)c2c1 | -1.48 (inactive) | –
CCOC(=O)N1CCN(c2c(NCC3CCCO3)c(=O)c2=O)CC1 (stereo unspecified) | 1.16 (inactive) | –
CN1CCc2c(sc3c2C(=O)NC(c2cccc(Cl)c2Cl)N3)C1 (stereo unspecified) | -1.43 (inactive) | –
c1csc(CSc2nnc3sc4ccccc4n23)c1 | 1.26 (inactive) | –
O=C1c2cccnc2C(=O)N1Cc1ccccc1 | 1.84 (inactive) | –
C=CCN1C(=O)/C(=c2\sc3nc(-c4ccccc4OC)nn3c2=O)c2cc(Br)ccc21 | 1.17 (inactive) | –
